Assay outcomes from PubChem.
Rows were chosen to be rich in hits. Some 2.6% of all compounds tested hit in one or more screens of this group.
B2AR arrestin ag – beta-arrestin recruitment by human beta2-adrenergic receptor ligands; P07550; HTLA Tango cells, beta-arrestin recruitment, luciferase luminescence, 18 h; Potency, µM (top dose mostly 46.1 µM), actives largely listed as activators; 44,000 tested, under 10 active; AID 1347077;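 further: potency means the concentration at half of the fitted maximal effect; 0% = DMSO and full agonism = EC100 isoproterenol or metaproterenol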
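Ligand-induced beta-arrestin recruitment to recombinant beta2-AR is measured via a tTA-driven luciferase reporter in Tango cells after 18 hr compound exposure at 37 degrees C. Concentrations span up to 46 microM.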
GALK inhibitor – inhibits human galactokinase | P51570 | recombinant GALK, Kinase-Glo ATP luminescence, 1 h | Potency, µM (series often up to 57.5 µM), for the others: top-dose activity, negative = inhibition, usual class: inhibitors | 44,000 tested, under 10 active | AID 1347072;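 further: plate controls were full GALK reaction for no effect and reaction lacking GALK for full effect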
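Compounds were pinned into ATP buffer, then GALK-galactose mix was added (final 5 nM enzyme, 35 uM ATP, 100 uM galactose, pH 8.0). After 1 h at room temperature, Kinase-Glo Plus was added and luminescence read.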
GALC G270D act – galactocerebrosidase G270D activity enhancement, cell-based. 145M-Twi-hGALC-G270D cells (Twitcher mouse brain line with human GALC G270D), HMU-beta-Gal fluorescence, 48 h. Potency, µM (titrated, usually from 57.5 µM), hits mostly activators. P54803. AID 1159614. 45,000 tested, 0.1% active; further: potency means the concentration at half of the fitted maximal effect; 0% is about no effect; nearly all actives have a fitted effect of over 65% in size
Target sequence (P54803 whole entry G286D): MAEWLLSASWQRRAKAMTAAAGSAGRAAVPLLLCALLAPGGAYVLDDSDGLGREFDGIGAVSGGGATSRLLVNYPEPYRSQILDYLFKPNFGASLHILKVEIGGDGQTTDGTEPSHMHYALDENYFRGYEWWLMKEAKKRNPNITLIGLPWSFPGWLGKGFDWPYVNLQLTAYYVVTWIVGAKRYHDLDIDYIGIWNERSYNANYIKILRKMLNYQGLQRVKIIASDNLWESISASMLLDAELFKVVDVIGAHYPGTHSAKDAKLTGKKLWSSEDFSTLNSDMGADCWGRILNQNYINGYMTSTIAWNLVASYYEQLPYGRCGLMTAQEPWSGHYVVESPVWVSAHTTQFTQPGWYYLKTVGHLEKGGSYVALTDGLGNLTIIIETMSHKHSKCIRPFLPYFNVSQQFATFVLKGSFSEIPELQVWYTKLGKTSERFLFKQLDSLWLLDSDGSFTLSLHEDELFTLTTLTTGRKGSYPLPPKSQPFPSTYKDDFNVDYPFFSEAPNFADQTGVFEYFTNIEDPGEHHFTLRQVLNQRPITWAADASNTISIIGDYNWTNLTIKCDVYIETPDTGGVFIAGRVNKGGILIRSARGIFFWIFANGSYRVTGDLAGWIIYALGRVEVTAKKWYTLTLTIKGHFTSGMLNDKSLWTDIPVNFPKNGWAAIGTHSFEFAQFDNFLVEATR
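Live 145M-Twi cells (Twitcher mouse brain-derived, GALC-null) stably expressing human GALC-G270D, with a wild-type GALC line, were compound-treated. Residual GALC activity was then read as fluorescence from 0.1 mM final HMU-β-gal at pH 5.2; higher signal means activation.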
PTAP-TSG101 blk – TSG101-PTAP interaction inhibition, HIV-1 budding; Q99816; Fluorescence polarization, FITC-PTAP peptide/Tsg101, 20 min; Potency, µM (top dose mostly 115 µM), actives largely listed as inhibitors; 44,000 tested, under 10 active; AID 1347069; further: potency means the concentration at half of the fitted maximal effect; 0% is about no effect
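The Tsg101 binding domain, at 10 uM final, is mixed with compound and a FITC peptide bearing the PTAP motif (50 nM final). After 20 min at r.t., polarization is measured; actives defined by CRC class, efficacy cut-off 60% inhibition.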
GPR32 ag – GPR32 (DRV1) agonism, beta-arrestin recruitment; CHO-K1 GPR32 beta-arrestin PathHunter luminescence, 90 min; zero percent set by DMSO-only wells; activation, % at 76.9 µM; 48,000 tested, 2.5% active; AID 1346428;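 active means activation of at least 60% and not above a set upper limit, about 1 call in 100 departs from these limits; inconclusive means activation of 40% to 60%, or above that upper limit; inactive means activation under 40%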; further: 0% is about no effect
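Readings come from a cell-based beta-arrestin complementation format: CHO-K1 GPR32 stable cells (2,500/well) treated 90 min with compounds, then beta-Gal substrate added for 1 h before chemiluminescence imaging.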
* = called active by the depositor; i = inactive; ? = inconclusive; nt = no result given; [ ] = remark or other dose. Unless noted, the call rests on the fitted dose curve; in most records, active means well fitted curve in the direction sought with a large enough effect; inconclusive means small, poorly fitted or top-dose-only effect, or another doubt; inactive means no such curve, though single readings can be large; an effect the other way counts as inactive or inconclusive.

SMILES | B2AR arrestin ag | GALK inhibitor | GALC G270D act | PTAP-TSG101 blk | GPR32 ag
CC(=O)Nc1ccc(NC(=O)C2Cc3ccccc3N2C(=O)c2ccccc2)cc1 (stereo unspecified) | i | 0% | i | i | 100*
COc1ccc(-c2noc(N3CCN(c4ccc(C)cc4)C(C)C3)n2)cc1OC (stereo unspecified) | i | -6% | i | i | 61*
CN1CCN(c2ccc(-c3nc(-c4ccccc4)no3)cc2[N+](=O)[O-])CC1 | i | 2% | i | i | 83*
Cc1ccc(C(C)(C)C)c(OCC(=O)NCCc2nc3ccccc3[nH]2)c1 | i | 2% | i | i | 61*
Cc1c(CCNC(=O)c2ccco2)sc2nc(-c3ccc(F)cc3)nn12 | i | -1% | i | i | -12
NS(=O)(=O)c1cc(C(=O)NN2C[C@H]3[C@H]4CCC(C4)[C@H]3C2)ccc1Cl | nt | nt | i | nt | 3
C[C@@H]1CC[C@@]2(OC1)O[C@H]1C[C@H]3[C@@H]4CC[C@H]5C[C@@H](O)CC[C@]5(C)[C@H]4CC(=O)[C@]3(C)[C@H]1[C@@H]2C | nt | nt | i[5.77 µM] | nt | -25
CC(=O)c1ccc(NC(=O)C2Cc3ccccc3N2C(=O)c2ccccc2)cc1 (stereo unspecified) | i | 2% | i | i | -9
COc1cc2c(C(=O)N3CCN(c4cccc(C)c4)C(C)C3)cn(CC(C)C)c(=O)c2cc1OC (stereo unspecified) | i | 1% | i | i | 0
COc1ccc(-c2nc3ccc(NS(=O)(=O)c4ccc(Cl)cc4)cc3o2)cc1 | i | 0% | i | i | 79*
Cc1n[nH]c(C)c1CCc1nc2c3ccccc3nc(SCC(=O)Nc3ccc(F)cc3)n2n1 | i | 1% | i | i | 72*
Cc1ccc(NC(=O)c2sc3nc(-c4ccc(F)cc4)ccc3c2N)cc1F | i | 0% | i | i | 86*
CCc1cccc2c(CCO)c[nH]c12 | nt | nt | i | nt | 25
CC(=O)O[C@H]1CC[C@@]2(C)C(=CC[C@@H]3[C@@H]2CC[C@]2(C)C(C(C)=O)=CC[C@@H]32)C1 | nt | nt | i | nt | 2
Cc1ccc(NCc2cccn2-c2nnc(N3CCCCCC3)s2)cc1 | i | -2% | i | i | -20
Fc1ccc(NCc2cccn2-c2nnc(N3CCOCC3)s2)cc1 | i | 1% | i | i | 67*
O=C1Nc2ccccc2Oc2cc(Oc3cccc(Cl)c3)ccc21 | i | 2% | i | i | 91*
COc1cc(C2c3c(-c4cc(C)ccc4O)n[nH]c3C(=O)N2Cc2ccco2)cc(OC)c1OC (stereo unspecified) | ? | -9% | i | i | -17
COC(=O)c1cc(Cl)ccc1NC(=O)CSc1ncc(S(=O)(=O)c2ccc(Br)cc2)c(=O)[nH]1 | i | -11% | i | i | 100*
CCOC(=O)c1ccc(NC(=O)CC2Sc3ccc(C(F)(F)F)cc3NC2=O)cc1 (stereo unspecified) | i | 3% | i | i | 22
Cc1ccc(-c2nc3n(n2)C(=O)CC(c2ccc(C)cc2)S3)cc1 (stereo unspecified) | i | 1% | i | i | -9
COc1ccc(OC)c(CNCc2c(C(=O)O)n(Cc3cccc(F)c3)c3cc(OC)ccc23)c1 | i | -1% | i | i | 5
Cc1ccc(C2C=C(c3ccc(Cl)cc3)Nc3nc(NC(=O)c4ccco4)nn32)cc1 (stereo unspecified) | i | 3% | i | i | 108*
O=C(Cc1ccc(Cl)cc1)Nc1ccc2nn(-c3ccccc3)nc2c1 | i | -20% | i | i | 85*
Cc1cc(CN2CCN(c3ccccc3F)CC2)cs1 | i | -4% | i | i | 102*
SMILES | B2AR arrestin ag | GALK inhibitor | GALC G270D act | PTAP-TSG101 blk | GPR32 ag
O=C(COc1ccc(Cl)cc1)OCc1cc(=O)n2nc(C3CCCCC3)sc2n1 | i | 2% | i | i | 12
Cc1ccc(C(=O)Nc2ccccc2)cc1S(=O)(=O)Nc1ccccc1 | i | 5% | i | i | 95*
CCc1ccccc1-n1nnc(-c2nsc(NC(=O)c3ccc(C)c(C)c3)n2)c1C | i | -2% | i | i | 72*
Cc1c(-c2cccc(NC(=O)Cc3ccccc3)c2)nc2ncccn12 | i | -1% | ? | i | 30
Cc1ccc(-n2ncc3c(N4CCN(C)CC4)ncnc32)cc1C | i | -3% | i | i | 75*
COc1cc(NC(=O)c2cc(-c3cccc(OC)c3)n[nH]2)cc(OC)c1 | i | -2% | i | i | 81*
Cn1c(=O)c2sccc2n2c(CCCC(=O)Nc3ccc(Oc4ccccc4)cc3)nnc12 | i | -8% | i | i | -11
CCCCC(=O)N1CCN(c2nc3c(C)c(C)ccc3s2)CC1 | i | -5% | i | i | 69*
Cc1ccc(/C=C/c2nc3ccccc3n2S(=O)(=O)c2cccc(Cl)c2)cc1 | i | 8% | i | i | 40
O=C(COc1ccccc1)NCCc1csc(-c2ccc(F)cc2)n1 | i | -1% | i | i | 120*
CC(=O)CC/C=C(\C)CC/C=C(\C)CC/C=C(\C)CCC=C(C)C | nt | nt | i | nt | 31
Cc1cc(S(=O)(=O)Nc2ccc(-c3ccc(N4CCCCC4)nn3)cc2)c(C)cc1Cl | i | -1% | nt | i | 0
O=C(O)c1ccccc1NCCc1ccccc1 | nt | nt | i | nt | -34
CC(C)(C)C1CCC(CC2=C(O)c3ccccc3C(=O)C2=O)CC1 (stereo unspecified) | nt | nt | i | nt | -11
COc1ccccc1Cc1nc2ccccc2nc1SCC(=O)N1CCC(C)CC1 | i | 0% | i | i | 64*
CCOC(=O)c1cnc2c(OC)cccc2c1Nc1cccc(O)c1 | i | 1% | i | i | -40
CCOc1ccc(C(=O)N2CCN(Cc3cc(=O)n4nc(-c5cccc(OC)c5)sc4n3)CC2)cc1 | i | -4% | i | i | 74*
CC(C)(C)c1nnc(NS(=O)(=O)c2ccc(N)cc2)s1 | nt | nt | i | nt | 8
COc1ccc(-c2nc3scc(CCNC(=O)c4cccc(Br)c4)n3n2)cc1 | i | 4% | i | i | 71*
O=c1cc2nc(-c3ccccc3F)nc(SCc3ccc(Br)cc3)n2[nH]1 | i | 2% | i | i | 108*
Cc1cccc(CN2CCN(CC(=O)NCCc3ccc(Cl)cc3)C2=O)c1 | i | -5% | i | i | 75*
Cc1ccc(-c2nc3sc(CCNC(=O)c4ccco4)c(C)n3n2)cc1 | i | 0% | i | i | 65*
